# Results reported in the supplement of paper PMC10105736.
# ± gives the standard deviation of the averaged measurements.
# Experiments:
# Experiment in all cases: MAPPIT interaction score (arbitrary units); higher = stronger binary interaction signal, active = hit call of the paper;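 active = MAPPIT score above the 99th percentile of random reference set scores in the same batch; inactive = at or below it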
# [1] = molecular target: Fkbp12; conditions: MAPPIT configuration: N-N; pair source set: DPIM
# [2] = molecular target: Gem2; conditions: MAPPIT configuration: N-N; pair source set: Lit-BM-16
# [3] = molecular target: Smn; conditions: MAPPIT configuration: N-N; pair source set: screen_2
# [4] = molecular target: Gnpnat; conditions: MAPPIT configuration: N-N; pair source set: screen_1
# [5] = molecular target: Jhbp2; conditions: pair source set: RRS
# [6] = molecular target: GluRIIC; conditions: MAPPIT configuration: N-N; pair source set: Lit-BS-16
# [7] = molecular target: Gs1; conditions: pair source set: RRS
# [8] = molecular target: Fkbp39; conditions: pair source set: Lit-BM-16
# [9] = molecular target: Fer1HCH; conditions: MAPPIT configuration: N-N; pair source set: Curagen_low_conf
# [10] = molecular target: mino; conditions: MAPPIT configuration: N-N; pair source set: Lit-BS-16
# [11] = molecular target: FoxP; conditions: MAPPIT configuration: N-N; pair source set: Curagen_high_conf
# [12] = molecular target: GILT3; conditions: MAPPIT configuration: N-N; pair source set: Finley_Y2H
# [13] = molecular target: GILT1; conditions: MAPPIT configuration: N-N; pair source set: Curagen_low_conf
# [14] = molecular target: Mad1; conditions: MAPPIT configuration: N-N; pair source set: screen_1
# 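Note: HEK293T cells with Epo stimulation, STAT-responsive firefly luciferase reporter, fold induction versus unstimulated cells divided by the larger fold induction of two negative controls lacking either bait or prey.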
binder,measurement,setting,value
sigmar (protein) MADNVFKSHDIGLRAQKKILSRMATKNIAKTFIDGTTASLLDNLYRLCKMHTGNKAKAEKLIKNIIKIVIKIGVLHRNNQFSDEELQKAELFKRKFQNTQLSIISFYEVDFTFDLPYLQKSIAESQVALKSIVQPHLTEKSLGRIDEVFDFFGEEALLETAFRPDSPYREVMGKIVADINAAMETGDI,MAPPIT interaction score,[1],-0.294 (inactive)
Smn (protein) MSDETNAAVWDDSLLVKTYDESVGLAREALARRLADSTNKREEENAAAAEEEAGEISATGGATSPEPVSFKVGDYARATYVDGVDYEGAVVSINEEKGTCVLRYLGYENEQEVLLVDLLPSWGKRVRREQFLIAKKDEDEQLSRPKASAGSHSKTPKSSRRSRISGGLVMPPMPPVPPMIVGQGDGAEQDFVAMLTAWYMSGYYTGLYQGKKEASTTSGKKKTPKK,MAPPIT interaction score,[2],6.28 (active)
same,MAPPIT interaction score,[3],6.24 (active)
Gnpnat (protein) MVQLTEETYLYDPNLLLKLDFHRSPANFKPFISAANPGEPWMKVRPLKDTDYDRGFLQLLSQLTHVGNVNRTQFLTRFSQMKASGDYFVTVIEDTRKNEIIGAASLVIERKFIHNCAVRGRLEDVVVNDTYRGKQLGKLIVVTVSLLAEELGCYKMSLDCKDKLIKFYESLGYVAIPGNSNSMTIRYDEGPTLKRNATSAGSSGTVGDSCQTVSLDFAS,MAPPIT interaction score,[4],5.14 (active)
same,MAPPIT interaction score,[5]; MAPPIT configuration: N-C,-0.259 (inactive)
same,MAPPIT interaction score,[5]; MAPPIT configuration: N-N,0.242 (inactive)
cora (protein) MPAEIKPSAPAEPETPTKSKPKSSSSSHGKPALARVTLLDGSLLDVSIDRKAIGRDVINSICAGLNLIEKDYFGLTYETPTDPRTWLDLEKPVSKFFRTDTWPLTFAVKFYPPEPSQLKEDITRYHLCLQVRNDILEGRLPCTFVTHALLGSYLVQSEMGDYDAEEMPTRAYLKDFKIAPNQTAELEDKVMDLHKTHKGQSPAEAELHYLENAKKLAMYGVDLHPAKDSEGVDIMLGVCASGLLVYRDKLRINRFAWPKILKISYKRHHFYIKIRPGEFEQYESTIGFKLANHRAAKKLWKSCVEHHTFFRLMTPEPVSKSKMFPVFGSTYRYKGRTQAESTNTPVDRTPPKFNRTLSGARLTSRSMDALALAEKEKVARKSSTLDHRGDRNADGDAHSRSPIKNKKEKDADKEAKLREKKQKEKEEKERKEREKRELEEKKKAEKAAKAALAAGAAAGAAVNGNDELNDSNKSDKSSGRRGVGIFSSGRKSKSGSPSKDGKDKSGKDKDKEVGRLGLVVTSGLGDNQQDQNLDEAARNAAKNRGSTTPGVTRQYEYAVDNDGNTSPTRKSYTPGGFRYDQDPNSRKSGADGQEQLSPTSQQKKIGLAFNYAPGNENALKETAEKLKAGQLSPRTQDKLNRGQLSPKSRAKLLQDPLLSPTTRAKLQGSAVDAAAVPLSDSQKRSYSPTKGPQGYSSGAPGSYKPISDPTADFLESQRYNKEPGYVGPSKADVAAGLAGAAGSKKPGSPTKTGKGAPGAAAAAAAGAAGAAAAAAKPKKRRVKIMVITSKFDPSTKRIDAENGSIEHSTGILDPATGLIDTKYGVIDPKKGTLEALNTKTGKKEVFQGDVDGKTGNLHLVSGVADPKTGRLDDTLGQIVCITPQDNPVVELTVITSRIDPATGKIDTVNGDVERSLGVLNLDTGLLDTKYGEINTRTGELKAIDPKSGKIVVSKNVKVDPGTGQITILGIVDPKTNKIDPNQGRLIEVGQQIDPIVEVTSLAGKFDSKRNIIDPKTAQVETSGGQFDPKAGKIDTKYGQIDLVKHTITFNDPKSGKTVTRDIKIEPTTGQIVLKNQVNPKNNKPDKDYARIISLRIVQQRVDPATKAPITEVSASKDKDIVVDPKSNQIWVPTGATDPATKEQQYISSSVDPKTGYVITIYGYLDPKTNEIKKQTKLDPNTIKIEPTSGKIYTATGEVDQATGEPLYAATQVDPESGEVYTKLARVDPKTGKIVIVRILLISKTDERGRPEEIDPSTCEIDPVSGRVLKFFNKTVYVYNMIDPVTGEIVQVDPNDPRFAGARTTVTHTMTLTGEIDPVTGRIKSEYGDIDPNTGDIDPATAVTDPVTGKLILNYAQIDPSHFGKQAQVQTTTETVPITRQQFFDGVKHISKGALRRDSEGSSDDDMTAQYGADQVNEILIGSPAGQAGGKLGKPVSTPTVVKTTTKQVLTKNIDGVTHNVEEEVRNLGTGEVTYSTQEHKADATPTDLSGAYVTATAVTTRTATTHEDLGKNAKTEQLEEKTVATTRTHDPNKQQQRVVTQEVKTTATVTSGDQYQRRDSVSSTSSGDSGTPIDGPYDGASVVRTDNQKSPLFTTSATTGPHVESTRVVLGEDTPGFSGHGEIISTQTVSSKTRTVETITYKTERDGIVETRVEQKITIQSDGDPIDHDKALAEAIQEATAMNPDMTVEKIEIQQQTQ,MAPPIT interaction score,[6],-0.379 (inactive)
cactin (protein) MPKEKSKHRHRSRSRERRDHRSPDPRSSRNRDRDREREREKDRDHRDHRDKERDQRREREKDKSRDKKREHKSRRRRSSSSSSSPSSSTSSSVPGAPRSPLVKSPMKLLQTLEARRLVEQKDRQRKKEELKAHETPEEKRARRLREKQAKEQRRRERMGWDNEYQTYSNEDNPFGDSNLTSTFHWGKKLEVEGLSNLSTKTVEVLSLQKQLENRRELEKVKKRRQERELERQVREDDLMMQQRAKEAVQFREWQRQEDQFHLEQARLRSEIRIRDGRAKPIDLLAQYVAAGNEPLEECLEMQMHEPYVLLNGLPVEELEDLLVDIKVYEELEQGKHIDFWNDMITIVQDELQRQQKLEAENSSLNQRRDGIHQAVVKDVADIFRGKNAQQLEEMRHRIEAKISGRADGVDISYWESLLSQLKAHMARARLRDRHQALLREKLSLLKRENDNETLQEKVAPQVKEEEMETQDAEDPEVEEGSPEDEEDPLNELRKTVRLYQAGNYSPRYIREEDFTGRRAQNEDVDEPEAEGLLYEEEDDERRTQRQRLLILHPERVDNNQLTPQELRMRNEAKQGMQGDEAEFSVETTLDAVPQLATDKYRPRKPRYFNRVHTGFEWNKYNQTHYDMDNPPPKIVQGYKFNIFYPDLMDKSQTPQYFLTPCADNGDFAVLRFHTGPPYEDIAFKIVNREWEFSYKRGFRCQFHNNIFQLWFHFKRYRYRR,MAPPIT interaction score,[7]; MAPPIT configuration: N-C,0.448 (inactive)
same,MAPPIT interaction score,[7]; MAPPIT configuration: N-N,0.325 (inactive)
Fkbp39 (protein) MSMFWGLNMKPERKYSQTIIKSFHISGVALDKGQEAKLYLAAEKQEYIVATVTKAIPQVALDLNFSKGDRIMFYTAGDASVSLLGYLHDIDSEDDEDDDQMTIENLLNSKAIKNSKKSEDDEDENESGEEDEEDTDDDSQIIEEYESFLENGEEEDDDDVDEDNEESGEEDEQDSDDSEAEEEQPKAKVAKLSPGASAKKSGKEQNGVAKKEEAKQQQKKKEKPEAKKEQPKAKEPAKQQPASKDPRTITGGVKIVDQVVGKGEEAKQGKRVSVYYIGRLQSNNKTFDSLLKGKPFKFALGGGEVIKGWDVGVAGMKVGGKRVITCPPHMAYGARGAPPKIGPNSTLVFEVELKAVH,MAPPIT interaction score,[8]; MAPPIT configuration: N-C,3.82 (active)
same,MAPPIT interaction score,[8]; MAPPIT configuration: N-N,2.59 ± 0.55
Hn (protein) MYQRQVSFDKPTRVEDSAYIVEGVDIKEARNTCLLFSPKDSSLSSGALANILAIFKKHDINLVHIESRSSLRVPGYEFFVEADGKSGALGKAIEDVKEQCSYFNIISRDYKDNATAVPWFPRRIRDLDRFANQILSYGSELDADHPGFTDPEYRKRRKYFADIAYNYKHGEPLPHVDYTKEEIETWGIIFRNLTKLYKTHACREYNHVFPLLVDNCGFREDNIPQLEDVSNFLRDCTGFTLRPVAGLLSSRDFLAGLAFRVFHSTQYIRHPSKPMYTPEPDVCHELMGHVPLFADPAFAQFSQEIGLASLGAPDDYIEKLSTIFWFTVEYGVCRQEGELKAYGAGLLSSYGELEYCLTDKPQLKDFEPEVTGVTKYPITQFQPLYYVADSFETAKEKTIKFANSIPRPFGVRYNAYTQSVEVLDSKPQISNLMDNINSEFQILQNAVAKLRV,MAPPIT interaction score,[9],0.406 (inactive)
same,MAPPIT interaction score,[10],0.808 (inactive)
mats (protein) MDFLFGSRSSKTFKPKKNIPEGTHQYDLMKHAAATLGSGNLRNAVALPDGEDLNEWVAVNTVDFFNQINMLYGTITEFCTEETCGIMSAGPKYEYHWADGLTVKKPIKCSAPKYIDYLMTWVQDQLDDETLFPSKIGVPFPKNFHSSAKTILKRLFRVYAHIYHQHFTEVVTLGEEAHLNTSFKHFIFFVQEFNLIERRELAPLQELIDKLTAKDERQI,MAPPIT interaction score,[11],1.25 (inactive)
fog (protein) MSPPNCLLAVLALTVFIGANNALPITSRPIEGNVQRMVWEDWVNLDPEQRNLTKEKKITAKSIFTLPFRHCPQGHTLFNQLCIPQSNIDPTDLVKQELILAGGSNGSPPPPPIGDYDYGDDEESEEIVYDLSVIPTAMQDGLPPSVGTGDQALPSEDAPLKFNIFEKKFPTGTGEHEEMPLPPDMAAATYAKNISTTPETSTSITPTSTTTFAVPSVPSGEASNRIPGGVDLLAAPSDAFSTSTTLSMPTSNTTTTSNKDIGQVESIVLPADQEHDGLVHLVTSSLSDNDSDDSSTTLNGFNAEADLAQLLKVDAFWPVYDGSIELLPPLFSHRKVAPPLSADQDVKTKHAVDAAEKVGAELEEEVGEEEVTATDILPSEEDEYTTETATTTGDTTVAEASMDTSTATSTSGQSSPHPPEEPEIDERENRLVLIKSKVQPVQLTTTTSATATTAADVANSSSSTDRFHYQHFVEDESSTTTATPEPSSSTPGDPIEQSDMPASDNDNLMTNTIGGRGDDDDDGGHKATSEIHVQQELRLINELVKGKQRQQHQPQKQQLEPTSTEITSALTSTSTEDATTTTTTTTAYTNWSKVMPQLGQSTSETAATTETVATSGQVNEISLTATSASTEVKHFSITNRSYRNSKIIREDRLTVEPEGIVESAASTESAGTAATTPNSSSNPDGYTPLWWLPSIGWRLDRHLDGNGEDQSLLLRFFSTFRGSNTAATTR,MAPPIT interaction score,[12],-0.488 (inactive)
me31B (protein) MMTEKLNSGHTNLTSKGIINDLQIAGNTSDDMGWKSKLKLPPKDNRFKTTDVTDTRGNEFEEFCLKRELLMGIFEKGWERPSPIQEAAIPIALSGKDVLARAKNGTGKTGAYCIPVLEQIDPTKDYIQALVMVPTRELALQTSQICIELAKHLDIRVMVTTGGTILKDDILRIYQKVQLIIATPGRILDLMDKKVADMSHCRILVLDEADKLLSLDFQGMLDHVILKLPKDPQILLFSATFPLTVKNFMEKHLREPYEINLMEELTLKGVTQYYAFVQERQKVHCLNTLFSKLQINQSIIFCNSTQRVELLAKKITELGYCCYYIHAKMAQAHRNRVFHDFRQGLCRNLVCSDLFTRGIDVQAVNVVINFDFPRMAETYLHRIGRSGRFGHLGIAINLITYEDRFDLHRIEKELGTEIKPIPKVIDPALYVANVGASVGDTCNNSDLNNSANEEGNVSK,MAPPIT interaction score,[13],0.228 (inactive)
same,MAPPIT interaction score,[14],0.203 (inactive)
